High-throughput results as filed in PubChem.
A488 fluor: compound fluoresces in the A488 spectral region. compound autofluorescence, A488 spectral region, dye equivalency; Compound Type: qHTS ECL - MLSMR. max dye equivalency, M. actives 0.1% (n = 59,000). AID 591
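Read-out: relative fluorescence at 480/540 nm, expressed as Alexa 488 dye-equivalent concentration from a six-point A488 standard included per plate. Conditions: 100 mM Tris, pH 8.0; 15 min incubation, room temperature.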
A647 fluor: A647 region autofluorescence | 59,000 tested, under 10 active | Compound fluorescence, A647 channel (570/671 nm), Tris buffer | max dye-equivalent concentration, M;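 further: values scaled relative to a standard on each plate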
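Fluorescence read (570 nm ex, 671 nm em) after 15 min RT incubation of compounds in 100 mM Tris buffer, pH 8.0; values expressed as dye-equivalent concentration against a six-point A647 standard series on each plate.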
Resorufin fluor: compounds fluorescent in resorufin spectral region. max dye-equivalent concentration, M. actives 0.04% (n = 59,000). Compound fluorescence, resorufin region 547/598 nm, buffer; hits give high values. AID 588
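Read-out: intrinsic compound fluorescence at ex 547/em 598 nm after 15 min at RT in pH 8.0 Tris (100 mM). Values expressed as resorufin-equivalent concentration from per-plate standard series.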
Texas Red fluor: Texas Red region autofluorescence | Compound fluorescence, Texas Red channel, 547/618 nm; hits give high values | max dye-equivalent concentration, M | actives 0.06% (n = 59,000) | AID 587; in the data active means max dye-equivalent concentration above about 10 nM; inconclusive means between about 1.1 nM and that limit
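Spectral interference profiling: each compound concentration's relative fluorescence, read with a 547 nm excitation and 618 nm emission filter pair, was normalized to a per-plate Texas Red standard curve.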
Fluorescein fluor: fluorescein region autofluorescence; actives 0.91% (n = 59,000); AID 593; max fluorescein-equivalent concentration, M; Compound autofluorescence, 480/540 nm, fluorescein-equivalent; hits give high values; in the data active means max fluorescein-equivalent concentration above about 10 nM; inconclusive means between about 1.1 nM and that limit
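Values reflect compound autofluorescence, normalized to fluorescein on the same plate and reported at each tested concentration. Conditions: 100 mM Tris pH 8.0, room temperature, 15 min, excitation 480 nm, emission 540 nm.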
Rhodamine autofl: compound fluoresces in the rhodamine spectral region; Rhodamine-region fluorescence, 547/598 nm, Tris buffer; hits give high values; max dye-equivalent concentration, M; actives 0.05% (n = 59,000); in the data active means max dye-equivalent concentration above about 11 nM; inconclusive means between about 1.1 nM and that limit
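Read-out is relative fluorescence at 547 nm excitation and 598 nm emission, expressed as dye-equivalent concentration using rhodamine standards on every plate. Each compound was profiled across a concentration series after 15 min in 100 mM Tris, pH 8.0.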
The depositor's hits bear a star; i = inactive; ? = inconclusive. Only some compounds are listed: those with a hit (about 0.95% of all), similar ones and a draw of the others. Unless noted, how the calls were made is not given here.

SMILES	A488 fluor	A647 fluor	Resorufin fluor	Texas Red fluor	Fluorescein fluor	Rhodamine autofl
O=c1c(-c2ccc(Cl)cc2)[n+]([O-])c2ccccc2n1O	i	1e-09	i	i	1.57e-08M*	i
CCOC(=O)CNC(=O)c1cc(-c2ccc3c(c2)OCCO3)oc1C	?	5.5e-09	i	i	4.52e-08M*	i
CN(C)c1ccc(C2C=C(c3ccc(Cl)cc3OC(F)F)Nc3ncnn32)cc1 (stereo not drawn)	i	1.45e-08	i	i	1.49e-08M*	i
COc1ccc(C(=O)N2CCC3(CC2)CN(C(=O)Nc2cccc(C#N)c2)C3)cc1	i	1e-09	i	i	1.09e-08M*	i
N#CC1=C(N)N2C(=C(C#N)C1c1ccccc1)Sc1ccccc12 (stereo not drawn)	?	4.65e-08	i	i	4.21e-08M*	i
Cc1cc(-c2nnc(-c3cc4ccccc4oc3=O)o2)c(C)n1-c1ccccc1	i	1e-09	i	i	i	i
O=c1[nH][nH]c(=S)c(=O)[nH]1	i	1e-08	i	i	i	i
CO[C@@H]1/C=C\O[C@]2(C)Oc3c(C)c(O)c4c(O)c(c(/C=N\N5CCN(C)CC5)c(O)c4c3C2=O)NC(=O)/C(C)=C\C=C/[C@H](C)[C@H](O)[C@H](C)[C@H](O)[C@H](C)[C@H](OC(C)=O)[C@@H]1C	i	1e-09	i	i	i	i
N#CC1=C(N)C(C#N)(C#N)C(c2ccc[nH]2)C2CCCC=C12 (stereo not drawn)	i	1e-09	i	i	1.28e-08M*	i
CCCCc1cc(=O)oc2c(CN(C)C)c(O)ccc12	i	2.69e-08	i	i	?	i
CCOC(=O)c1cnc(-n2nc(C)cc2C)nc1Nc1ccc(N(C)C)cc1	i	4.48e-08	i	?	?	i
N=c1c(S(=O)(=O)c2ccccc2)cc2c(=O)n3ccccc3nc2n1Cc1ccco1	i	3.5e-09	i	i	?	i
CCn1c(CSc2nccn2C)nc2cc(C(=O)O)ccc21	i	2.4e-08	1.06e-08M*	2.68e-08M*	1.12e-08M*	1.74e-08M*
CCOc1ccc2nc(NS(=O)(=O)c3ccc4c(c3)n(C)c(=O)n4C)sc2c1	i	1e-09	i	i	1.17e-08M*	i
Cn1ncc(N=Cc2ccccc2O)c1C(=O)Nc1ccccc1	i	7.56e-08	i	i	i	i
O=C1c2ccccc2C(=O)N1CCC(=O)N1CCCc2ccccc21	i	1.68e-08	i	i	i	i
Cc1cc(=O)[nH]c(SCCOc2ccc3c(c2)CCC3)n1	i	1e-09	i	i	i	i
C=CCOn1c(=O)c(-c2ccc(OC)cc2)[n+]([O-])c2ccccc21	i	1e-09	i	?	i	i
O=C(CCN1C(=O)C2CC=C(Cl)CC2C1=O)N1CCCCC1 (stereo not drawn)	?	2.33e-08	i	i	2.93e-08M*	i
CCOC(=O)C1=C(C)NC(C)=C(C(=O)OC)[C@H]1c1cccc(Cl)c1Cl	i	1.03e-08	i	i	?	i
CCCCCCc1cc2cc(-c3nnc(-c4ccccc4O)o3)c(=O)oc2cc1O	i	4.3e-08	i	i	2.6e-08M*	i
CN(C)c1ccc(/C=C/c2cc[n+]([O-])cc2)cc1	1.51e-08M*	5e-09	i	?	2.85e-07M*	i
Nc1c(C(=O)Nc2ccccc2)sc2nc(-c3ccco3)ccc12	i	6.2e-09	i	?	1.64e-08M*	i
Cc1ccc(/C=c2\sc3nc(-c4cccs4)nn3c2=O)o1	i	1e-09	i	?	1.29e-08M*	i
COC(=O)[C@H]1[C@@H]2C[C@H]3c4[nH]c5ccccc5c4CCN3C[C@@H]2CC[C@@H]1O	i	1.5e-09	i	i	i	i
SMILES	A488 fluor	A647 fluor	Resorufin fluor	Texas Red fluor	Fluorescein fluor	Rhodamine autofl
O=C1C2CC=C(Cl)CC2C(=O)N1CNc1ccccn1 (stereo not drawn)	i	3.8e-09	i	i	i	i
Cc1sccc1C1C(C#N)=C(N)SC(N)=C1C#N	i	2.74e-08	i	i	1.23e-08M*	i
Fc1ccccc1N1CCN(c2nc3ccccc3n3nnnc23)CC1	i	3.06e-08	i	i	1.61e-08M*	i
CCOC(=O)c1cnc(-n2nc(C)cc2C)nc1N(CC)CC	i	4.44e-08	i	i	1.14e-08M*	i
CC[C@@H]1OC(=O)[C@@H](C)[C@H](O[C@@H]2C[C@@](C)(OC)[C@@H](O)[C@H](C)O2)[C@H](C)[C@H](O[C@@H]2O[C@@H](C)C[C@@H](N(C)C)[C@H]2O)[C@@](C)(O)C[C@H](C)C(=O)[C@@H](C)[C@H](O)[C@@]1(C)O	i	1.88e-08	i	i	?	i
N#CC1=C(N)Oc2n[nH]c(-c3cccs3)c2C1c1ccco1 (stereo not drawn)	?	1e-09	?	?	1.01e-07M*	?
O=C1C2CC=C(Cl)CC2C(=O)N1CCc1ccccc1 (stereo not drawn)	i	1e-09	i	i	2.03e-08M*	i
COc1ccccc1NC(=O)c1cc2ccc(O)cc2o/c1=N\O	i	3.38e-08	i	i	1.45e-08M*	i
COc1ccc(CSc2nnc(C)n2N)cc1	i	2.46e-08	i	i	2.3e-08M*	i
CCN1C(=O)c2cccc3cccc1c23	i	7.7e-09	i	?	i	i
COCCNC(=O)C(C#N)c1nc2ccccc2nc1N1CCCCCC1 (stereo not drawn)	i	2.66e-08	i	i	?	i
CCOC(=O)c1cnc(-n2nc(C)cc2C)nc1NC1CCCCC1	i	4.68e-08	i	i	?	i
NC(=S)NCCC[C@@H](N)C(=O)O	i	1.5e-09	i	i	i	i
CC(C)(C)c1onc(OCP(=O)(O)O)c1C[C@@H](N)C(=O)O	i	1.09e-08	i	?	i	i
Cn1ccnc1SCC(=O)c1cc2ccccc2o1	i	1e-09	i	i	i	i
C[C@H](C(=O)c1ccccc1)[C@@H](c1ccccc1)N1CCOCC1	i	1.39e-08	i	i	?	i
COc1cc(C(=O)O[C@@H]2CC(C)=CC[C@@]3(C)CC[C@](O)(C(C)C)[C@H]23)ccc1O	i	1e-09	i	i	i	i
O=C(O)c1ccc2c3c(ncnc13)-c1ccccc1C2=O	i	5.9e-09	i	?	1.35e-08M*	i
CC(=O)OC[C@@H]1O[C@@H](Oc2cc(OC(C)=O)c3c(=O)cc(-c4ccc(OC(C)=O)c(OC(C)=O)c4)oc3c2)[C@H](OC(C)=O)[C@H](OC(C)=O)[C@@H]1OC(C)=O	i	4.3e-09	i	i	i	i
CC(=O)O[C@@H]1CC[C@]2(C)[C@H]3CC[C@]4(C)[C@H](C[C@H]5CCCC[C@@]54C(C)=O)[C@@H]3CC(=O)[C@@]2(O)C1	i	4.7e-09	i	?	i	i
